Measurements from paper PMC4336329 (PLoS ONE, 2015).
Among all 310,000 compounds or so, about 2,200 (0.71%) showed an effect of 50% or more. The effect is printed as a negative number. Only a selection was taken, and strong results are over-represented in it overall.

molecular target: human ether-à-go-go-related gene (hERG) potassium channel (human, UniProt Q12809); test: primary screen, population patch clamp on CHO cells stably expressing hERG; higher = less effect of the substance
Sequence (Q12809 whole entry, looked up): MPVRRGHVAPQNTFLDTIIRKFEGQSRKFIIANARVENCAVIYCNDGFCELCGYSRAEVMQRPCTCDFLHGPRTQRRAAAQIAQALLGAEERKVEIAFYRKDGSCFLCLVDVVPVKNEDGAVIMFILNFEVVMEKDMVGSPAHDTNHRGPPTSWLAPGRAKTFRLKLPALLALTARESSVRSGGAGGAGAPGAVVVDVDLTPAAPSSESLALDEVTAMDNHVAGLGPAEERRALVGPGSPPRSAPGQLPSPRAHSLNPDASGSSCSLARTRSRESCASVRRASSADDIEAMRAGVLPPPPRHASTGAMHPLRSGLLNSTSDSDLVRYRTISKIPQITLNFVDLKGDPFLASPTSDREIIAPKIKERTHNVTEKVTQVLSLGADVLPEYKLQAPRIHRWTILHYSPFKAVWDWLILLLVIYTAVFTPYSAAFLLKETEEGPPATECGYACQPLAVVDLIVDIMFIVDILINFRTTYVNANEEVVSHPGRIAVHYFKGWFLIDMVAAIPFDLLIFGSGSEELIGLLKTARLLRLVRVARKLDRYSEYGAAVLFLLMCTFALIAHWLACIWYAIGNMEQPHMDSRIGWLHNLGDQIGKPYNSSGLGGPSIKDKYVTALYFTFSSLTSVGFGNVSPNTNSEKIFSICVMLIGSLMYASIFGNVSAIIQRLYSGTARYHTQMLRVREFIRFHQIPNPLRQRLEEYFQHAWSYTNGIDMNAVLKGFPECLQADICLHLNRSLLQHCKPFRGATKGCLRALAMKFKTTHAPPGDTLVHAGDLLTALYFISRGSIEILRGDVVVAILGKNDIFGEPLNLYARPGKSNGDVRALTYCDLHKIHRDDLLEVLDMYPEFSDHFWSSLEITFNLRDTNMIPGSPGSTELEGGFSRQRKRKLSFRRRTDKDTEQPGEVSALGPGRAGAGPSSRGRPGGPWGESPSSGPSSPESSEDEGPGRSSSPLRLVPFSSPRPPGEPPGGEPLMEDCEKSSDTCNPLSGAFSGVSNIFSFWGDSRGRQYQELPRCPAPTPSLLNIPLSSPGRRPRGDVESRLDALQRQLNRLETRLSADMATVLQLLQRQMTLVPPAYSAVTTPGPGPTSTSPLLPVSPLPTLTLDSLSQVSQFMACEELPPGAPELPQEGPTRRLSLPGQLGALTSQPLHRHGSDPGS

| Compound | hERG current change (%, negative = inhibition) at 1uM [%] |
| --- | --- |
| Nc1nc(SCC(=O)c2cccs2)n[nH]1 | 6.15 |
| C#CCNC(=O)C1=C[C@H](c2ccc(Br)cc2)C[C@H](OCCCCO)O1 | 11.3 |
| COc1ccc(-n2nc(C(=O)NCC(=O)N3CCCCC3)c3ccccc3c2=O)c(OC)c1 | 15.2 |
| CC(C)OCCCN1CN(S(=O)(=O)c2ccc(Cl)cc2)c2nc3ccccc3nc21 | 13.8 |
| Cc1ccc(C(=O)c2cc(Br)ccc2N)cc1 | 12.5 |
| O=C(CN1CCN(S(=O)(=O)c2ccccc2)CC1)Nc1ccccc1C(=O)NC1CC1 | 1.22 |
| Cc1ccc(CN=C(N)Nc2nc(C)cc(C)n2)cc1.Cl | -19.5 |
| O=C(COC(=O)C1CCN(C(=O)c2ccc(Cl)cc2)CC1)Nc1ccccc1F | -11.5 |
| COc1ccc(C(=O)Nc2ccnn2C2CCN(Cc3ccc4nonc4c3)CC2)cc1 | -0.334 |
| Cc1ccc(SCC(=O)Nc2ccc(N3CCN(C)CC3)c(F)c2)c(C)c1 | -47.8 |
| CSc1sc(C(=O)Nc2ccc(F)cc2F)c2c1C=CCC2 | 11.8 |
| CC(C)(C)OC(=O)N[C@H](C(=O)OC(C)(C)C)c1ccc(C(F)(F)F)cc1 | 12.8 |
| COc1ccc(-n2c(-c3cccc(C)c3[N+](=O)[O-])n[nH]c2=S)cc1 | 7.34 |
| CCOc1ccc2nc(NC(=O)c3cc([N+](=O)[O-])ccc3N3CCOCC3)sc2c1 | 8.4 |
| CCOc1ccc(CSC2=NCCN2)cc1[N+](=O)[O-].Cl | -71 |
| O=C(COc1ccccc1Cl)N1CCCC(N2CCN(c3ccc(F)cc3)CC2)C1 (stereo not shown) | -19.5 |
| COc1ccc(Nc2nc(N)nc(CN3CCOCC3)n2)cc1 | 1.93 |
| COc1ccc([N+](=O)[O-])cc1NC(=O)CSCc1ccccc1 | 13.5 |
| OCC1(CCOc2ccccc2)CCN(Cc2cn[nH]c2-c2ccccc2)CC1 | -68.3 |
| Cc1ccc2c(CN3CCN(CCO)CC3)cc(=O)oc2c1 | -52.1 |

| Compound | hERG current change (%, negative = inhibition) at 1uM [%] |
| --- | --- |
| CS(=O)(=O)O.O.Oc1ccc2c3c1O[C@H]1c4oc5ccccc5c4C[C@@]4(O)[C@@H](C2)N(CC2CC2)CC[C@]314 | -68.1 |
| Cc1cccc2sc(N(CCCN(C)C)C(=O)c3ccco3)nc12.Cl | -54.8 |
| O=C(NC1CCCN(c2ccc(C(F)(F)F)cn2)C1)c1ccnc(Cl)c1 (stereo not shown) | -9.21 |
| O=C(NC1(C(F)(F)F)NC(=O)N(Cc2cccnc2)C1=O)c1ccncc1 (stereo not shown) | 18.1 |
| COc1ccc(CN2CCN(CC(=O)Nc3ccccc3C(=O)NC3CC3)CC2)cc1F | -99.6 |
| O=C(CCN1C(=O)/C(=C/c2ccc(F)cc2)SC1=S)NNC(=O)c1cccnc1 | 1.06 |
| O=C(Nc1cc(Cl)ccc1N1CCOCC1)c1cc2ccccc2o1 | 8.14 |
| CCOc1ccc(CN2CCCC(C(=O)c3ccccc3OC)C2)cc1 (stereo not shown) | -74.1 |
| CCOc1ccc(N2C(=O)CC(N3CCc4ccccc43)C2=O)cc1 (stereo not shown) | 5.06 |
| O=C(NCCc1ccccc1)/C(=C\c1cccc([N+](=O)[O-])c1)NC(=O)c1ccco1 | -50.6 |
| O=C1Nc2ccccc2N=C(c2ccccc2)C1N1CCOCC1 (stereo not shown) | 18.1 |
| COc1ccc(CN(C)CC2CCCN(CCc3ccc(Cl)cc3)C2)cc1OC (stereo not shown) | -78.2 |
| CCn1nnc2cc(C(=O)Nc3cc(OC)cc(OC)c3)ccc21 | 19.3 |
| CCOC(=O)C1(CC2CCCCO2)CCN(Cc2nccn2-c2cccc(C)c2)CC1 (stereo not shown) | -1.48 |
| Cc1cccc(C2c3[nH]c4ccccc4c3CCN2C(=O)c2cc(CC(C)C)nc(C)n2)n1 (stereo not shown) | 14 |
| COc1ccc(NC(=O)CS(=O)(=O)c2ccc(F)cc2)cc1 | 10.6 |
| CCC1CCCCN1C(=O)Nc1cc(Cl)ccc1OC (stereo not shown) | 15.2 |
| CCOC(=S)SCC(=O)Nc1nc(-c2ccc(Br)cc2)cs1 | -92 |
| Cc1ccc(C(=O)C2CCN(CC(=O)N3CCN(c4ccc(F)cc4)CC3)CC2)cc1 | -66.5 |
| CC1CCN(CCCn2c(SCC(=O)Nc3ccccc3Cl)nc3ccccc3c2=O)CC1 | -34.1 |

| Compound | hERG current change (%, negative = inhibition) at 1uM [%] |
| --- | --- |
| CC(C1CC1)N(Cc1ccccc1)C(=S)Nc1ccccc1Cl (stereo not shown) | 3.13 |
| Cc1ccc(C2=NN=C(NC(=O)CSc3nnc4c5ccccc5n(C)c4n3)SC2)cc1 | 8.27 |
| CCCOc1ccc(C2C(C(=O)c3ccc(C)o3)=C(O)C(=O)N2Cc2ccco2)cc1OCC (stereo not shown) | 14.9 |
| CCOC(=O)C1=C(COC(=O)/C=C/c2cccc(Br)c2)NC(=O)NC1C (stereo not shown) | -7.77 |
| COc1ccc(CN2CCCC(C(=O)c3ccc(Cl)cc3)C2)cc1Cn1cccn1 (stereo not shown) | -78.4 |
| O=C(NNS(=O)(=O)c1ccc(F)cc1)c1ccccc1O | 13.6 |
| O=C1CC2(CCN(C(=O)COc3ccccc3)CC2)Oc2ccccc21 | -21.4 |
| O=c1c2ccccc2nc(CSc2ncnc3nc[nH]c23)n1-c1cccc(C(F)(F)F)c1 | -2.15 |
| Cc1ccc(CN2CCC(NC(=O)c3ccccc3)CC2)cc1 | -52.8 |
| COc1ccccc1Nc1nc(N)nc(CN2CCCCC2)n1 | -4.26 |
| O=C(CN1CCN(Cc2ccccc2)CC1)N/N=C/C=C/c1ccccc1[N+](=O)[O-] | -32.1 |
| Cc1ccc(OCC(O)Cn2c(=N)n(CCN3CCOCC3)c3ccccc32)cc1.Cl (stereo not shown) | -9.7 |
| CCCCNC(=O)CCCn1c(=S)[nH]c2cc3c(cc2c1=O)OCO3 | 19.2 |
| COc1ccc(C(=O)N/N=C/c2ccc(OC)c(COc3ccc(F)cc3)c2)cc1 | 1.17 |
| O=C(C1CCCN(S(=O)(=O)c2ccccc2)C1)N1CCN(c2ccc(F)cc2)CC1 (stereo not shown) | -62.4 |
| CCOc1ccc(N(CC(=O)Nc2ccc(F)c(F)c2)S(=O)(=O)c2c(C)noc2C)cc1 | 2.37 |
| N=c1c(C(=O)NC2CCCCC2)cc2c(=O)n3ccccc3nc2n1Cc1ccc(F)cc1 | -29.5 |
| COCCn1nnnc1C(c1ccccn1)N1CCN(c2cc(C)ccc2C)CC1.Cl (stereo not shown) | 9.25 |
